# Measured values from article PMC4336329 (PLoS ONE, 2015).
# Out of some 310,000 compounds screened, about 14,000 (4.5%) showed an effect of 50% or more. Effects have a minus sign here. What follows is part of a selection rich in strong results, with near analogues and random picks from the rest.
# Biological target: human ether-à-go-go-related gene (hERG) potassium channel (human, UniProt Q12809)
# Assay: primary screen, population patch clamp on CHO cells stably expressing hERG; higher = less effect of the substance
# 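Note: peak tail current of the secondary pulse compared with the same well before compound.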
# Chain of human ether-à-go-go-related gene (hERG) potassium channel (Q12809 whole entry, looked up): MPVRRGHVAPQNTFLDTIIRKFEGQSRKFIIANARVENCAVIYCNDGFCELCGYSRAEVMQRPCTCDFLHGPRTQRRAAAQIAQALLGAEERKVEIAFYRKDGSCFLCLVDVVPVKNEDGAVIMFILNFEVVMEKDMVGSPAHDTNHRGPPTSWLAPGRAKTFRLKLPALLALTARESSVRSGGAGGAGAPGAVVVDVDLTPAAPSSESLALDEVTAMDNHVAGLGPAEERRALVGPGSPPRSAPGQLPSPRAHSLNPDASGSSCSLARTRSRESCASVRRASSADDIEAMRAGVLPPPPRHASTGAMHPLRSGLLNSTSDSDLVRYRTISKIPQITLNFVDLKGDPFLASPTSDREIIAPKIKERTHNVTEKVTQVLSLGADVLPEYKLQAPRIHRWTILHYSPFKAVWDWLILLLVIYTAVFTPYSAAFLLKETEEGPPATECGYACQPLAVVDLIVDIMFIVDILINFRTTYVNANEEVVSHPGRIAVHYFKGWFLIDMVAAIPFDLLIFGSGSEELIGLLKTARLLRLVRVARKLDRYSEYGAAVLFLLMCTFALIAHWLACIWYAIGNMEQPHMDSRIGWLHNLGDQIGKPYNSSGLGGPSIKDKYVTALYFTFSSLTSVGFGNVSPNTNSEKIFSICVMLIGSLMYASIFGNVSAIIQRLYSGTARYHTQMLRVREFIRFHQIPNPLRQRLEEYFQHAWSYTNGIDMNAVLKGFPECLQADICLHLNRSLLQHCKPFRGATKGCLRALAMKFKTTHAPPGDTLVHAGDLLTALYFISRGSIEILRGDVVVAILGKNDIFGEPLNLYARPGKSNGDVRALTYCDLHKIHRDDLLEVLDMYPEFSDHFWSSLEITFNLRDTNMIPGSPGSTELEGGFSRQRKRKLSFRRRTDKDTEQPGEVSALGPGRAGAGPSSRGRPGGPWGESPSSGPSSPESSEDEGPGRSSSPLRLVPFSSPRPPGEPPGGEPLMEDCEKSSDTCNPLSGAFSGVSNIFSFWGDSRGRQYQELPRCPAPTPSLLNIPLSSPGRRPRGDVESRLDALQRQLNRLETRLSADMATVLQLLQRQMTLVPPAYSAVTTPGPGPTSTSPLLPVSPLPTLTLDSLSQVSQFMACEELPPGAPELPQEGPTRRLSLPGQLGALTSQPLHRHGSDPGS
row,Compound,"hERG current change (%, negative = inhibition) at 10uM [%]"
1,COc1cccc2sc(N(CCCN(C)C)C(=O)c3ccc(S(=O)(=O)N4CCc5ccccc5C4)cc3)nc12.Cl,3.58
2,CS(=O)(=O)N(Cc1ccccc1)c1ccc(C(=O)Nc2ccccc2Sc2ccccc2)cc1,1.8
3,Cc1cccc(NC(=O)c2ccccc2NC(=O)C(C)(C)C)n1,-0.982
4,Cc1ccc(S(=O)(=O)n2c(CN3CCCC(C)C3)nc3ccccc32)cc1 (centres unmarked),-14.6
5,Cc1ccc(-c2cc(-c3ccccc3)cc(-c3ccccc3)[n+]2-c2ccccc2C(=O)O)cc1.[O-][Cl+3]([O-])([O-])[O-],-21.5
6,COc1cc(NC(=O)Cn2cnc3c(nc4n3CCCCC4)c2=O)cc(OC)c1OC,22.8
7,COc1ccc(C(=O)/C(=C/N(C)C)S(=O)(=O)c2ccccc2)cc1,10.8
8,Cn1cc(CC(=O)N2CCN(c3ccccc3F)CC2)c2ccccc21,-9.66
9,Cc1sc2ncnc(N[C@@H](Cc3ccccc3)C(=O)O)c2c1C,14
10,N#Cc1cc2[nH]c3ccccc3c2[n+](-c2ccc([N+](=O)[O-])cc2)c1N.[Cl-],-65.1
11,O=C(NCc1ccc(Cl)s1)C1CCC(=O)N(CCc2ccccn2)C1 (centres unmarked),-10.1
12,Cc1noc(C)c1S(=O)(=O)N1CCCC(C(=O)NCc2ccccn2)C1 (centres unmarked),3.78
13,O=C(OCCN=C1NS(=O)(=O)c2ccccc21)c1ccncc1,-1.44
14,CCOc1cccc2cc(-c3csc(NC(=O)CCC(=O)NCCN4CCCCC4C)n3)c(=O)oc12 (centres unmarked),-34.9
15,Nc1cc(=O)[nH]c(SCC(=O)N2CCC(Cc3ccccc3)CC2)n1,-2.88
16,Oc1ccc(-[n+]2c(-c3ccccc3)cc(-c3ccccc3)cc2-c2ccccc2)cc1.[O-][Cl+3]([O-])([O-])[O-],-71.3
17,O=C(COc1ccc(-c2ccccc2)cc1)N1CCN(C(=O)c2cccnc2)CC1,-57.9
18,CCN(CC)c1ccc(NC(=O)CN2CCN(c3nc(C)cc(C)n3)CC2)cc1,-21.7
19,COc1ccc(-c2cc3ccccc3[nH]2)cc1,7.8
20,CCCC(=O)Nc1cc(-c2nnc(OC)c3ccccc23)ccc1N1CCOCC1,-42.9
21,CC(C)CC(=O)N1CCN(S(=O)(=O)c2ccccc2)CC1,0.444
22,O=C(Cc1ccccc1)N/N=C/c1cc2c(cc1Cl)OCO2,1.85
23,CCOC(=O)[C@@H]1[C@H]2COc3ccc(Br)cc3[C@@H]2N2C(=O)N(c3ccc(C)cc3)C(=O)[C@]12C,5.6

row,Compound,"hERG current change (%, negative = inhibition) at 10uM [%]"
1,CCN(C(=O)COC(=O)c1ccc(C)c(S(=O)(=O)N2CCOCC2)c1)C1CCS(=O)(=O)C1 (centres unmarked),1.32
2,Cc1ccc(Nc2nc(-c3ccc(O)cc3O)cs2)nc1,11.1
3,NCC/C=C1/c2ccccc2CSc2ccccc21.O=C(O)/C=C\C(=O)O,-3.76
4,CCOc1ccc(N(CC(=O)Nc2nccs2)S(=O)(=O)c2c(C)noc2C)cc1,-5.98
5,COc1ccc(OC)c2[nH]c(=O)c(CCNS(=O)(=O)c3ccc(F)cc3)cc12,1.59
6,CC(=O)c1ccc(N2CCN(C(=S)NCCCN(C)C)CC2)cc1,2.47
7,O=C(c1cccs1)N1CCN(Cc2ccccc2)CC1,-12.2
8,O=C(C1CC(=O)N(c2ccc3c(c2)OCCO3)C1)N1CCN(Cc2ccccc2)CC1 (centres unmarked),0.404
9,CCN1CCC2(CCN(C(=O)c3cc(COc4cc(C)ccc4C)on3)C2)C1 (centres unmarked),-54.8
10,CCC(CC)NC(=O)COC(=O)c1ccc(OCC(=O)Nc2ccccc2OC)c(OC)c1,11.4
11,O=C(CCc1ccccc1)Nc1ccnn1C1CCN(Cc2ccc(OCCO)cc2)CC1,-65.3
12,COc1cccc(CNC(=O)C2CCN(S(=O)(=O)c3ccc(C)cc3)CC2)c1,-50.4
13,CCOC(=O)c1cnc(-n2nc(C)cc2C)nc1NCCc1ccccc1,-51.6
14,Cc1cc(C)c(CN2CCC(n3nccc3NC(=O)CCOc3ccccc3)CC2)cc1C,-26.1
15,O=C(NNC1=Nc2cccc3cccc1c23)c1ccc(Br)cc1,4.78
16,CCC(=O)N1CCN(c2ccc(Cl)cc2NC(=O)c2cccc([N+](=O)[O-])c2)CC1,-49.2
17,CCOc1ccc(C(=O)CCN2CCCCC2)cc1,-19.7
18,O=C(Cc1ccc(Cl)cc1)Nc1ccc(N2CCCC2)cc1,17.3
19,Cn1c(COc2ccccc2)nnc1SCc1nc2ccccc2[nH]1,-9.92
20,O=C(N/N=C/c1coc2ccccc2c1=O)c1ccccc1Br,-0.324
21,CCCCn1c(SCC(=O)NC(C)CC)nc2ccc(N3CCOCC3)cc2c1=O (centres unmarked),-12.8
22,CCN(CC)S(=O)(=O)c1cc(NC(=O)CCNC(=O)c2ccccc2Cl)ccc1C,-11.5
23,CCOC(=O)C1CCCN(c2c(C(=O)c3ccccc3)cnc3ccc(OC)cc23)C1 (centres unmarked),-37.5

row,Compound,"hERG current change (%, negative = inhibition) at 10uM [%]"
1,COc1cccc(CCNCc2c(F)cccc2F)c1.O=C(O)C(=O)O,-15.1
2,O=c1nc2ccccc2c2n1CC(CN1CCN(Cc3ccccc3)CC1)N2 (centres unmarked),-66.1
3,Cc1cccc(CSC2=NCCN2S(=O)(=O)c2ccc(F)cc2)c1,-0.802
4,Cc1ccc(S(=O)(=O)NC(CC(C)C)C(=O)NCC(C)(C)N2CCOCC2)cc1 (centres unmarked),11.6
5,c1ccc(Cn2c(CNc3nc4ccccc4n3CCN3CCOCC3)nc3ccccc32)cc1,-84.3
6,CC(C)(C)C1CCc2c(sc(NC(=O)c3ccco3)c2C(N)=O)C1 (centres unmarked),19.8
7,CCOC(=O)/C(=C/C=C1\Sc2ccccc2N1CC)C(C)=O,4.94
8,O=C(Cc1cscn1)c1ccc(O)cc1O,-9.71
9,CC(NC(=O)c1cccc(Br)c1)c1ccccc1 (centres unmarked),-2.43
10,COc1ccc(C(=O)NCc2cc(C)nc3ccccc23)cc1,-13.6
11,Cc1ccc(S(=O)(=O)NC2CC3CCC2C3)cc1 (centres unmarked),-1.07
12,O=C(Nc1cccc(S(=O)(=O)N2CCCCCC2)c1)C1CCC1,-57.4
13,Nc1nc2ccccc2n1CCOc1ccc(Cl)cc1,-51.1
14,COc1ccc(CNc2ncc(-c3cccc([N+](=O)[O-])c3)n2C)c(OC)c1OC.O=C(O)C(=O)O,-47.5
15,Cc1nn(-c2ccccc2)c2nc(-c3ccccc3)cc(C(=O)N3CCOCC3)c12,-25.9
16,Cc1ccc(NC(=O)CCCCCN2C(=O)[C@@H]3Cc4ccccc4CN3C2=O)cc1,-12.1
17,O=C(CCN1CCCCC1)Nc1ccc(Br)cc1,-37.9
18,CCc1cc2c(SCC(=O)NCC3CCCO3)ncnc2s1 (centres unmarked),-1.05
19,CC1=C(C(=O)Nc2ccccc2)C(c2ccc(O)cc2)N2C(=O)CSC2=N1 (centres unmarked),3.47
20,COc1ccc2nc(C)cc(N/N=C/c3ccccc3)c2c1,-17.1
21,CCC(C)(C)C1CCC(=NNC(=S)Nc2ccccc2)CC1 (centres unmarked),11.4
22,O=C(O)C1CCN1C1CCCCC1 (centres unmarked),5.54
23,O=C(CN1C(=O)NC(Cc2c[nH]c3ccccc23)C1=O)Nc1ccc(F)c(F)c1F (centres unmarked),-5.36

row,Compound,"hERG current change (%, negative = inhibition) at 10uM [%]"
1,Cn1c(-c2cccc([N+](=O)[O-])c2)cnc1NCc1cccc([N+](=O)[O-])c1.O=C(O)C(=O)O,-77.8
2,O=C(Cn1cnc2c(oc3nc4c(cc32)CCCC4)c1=O)Nc1cccc(Cl)c1,16.2
3,CN1CCC(N(C)C(=O)/C=C/c2cn(-c3ccccc3)nc2-c2cccs2)CC1.Cl,-22.3
4,N#C/C(=C\c1ccc(-c2ccc(C(=O)O)cc2)o1)C(=O)Nc1ccc(F)cc1,25.6
5,CCOCCCn1c(=O)c(NC(=O)c2ccc(OCC)cc2)c2n(c1=S)CCCCC2,-27.8
6,CCNS(=O)(=O)c1ccc(CCC(=O)N2CCN(c3cccc(Cl)c3)CC2)cc1,-32.7
7,Cc1oc(-c2ccc(Cl)cc2)nc1CS(=O)CC(=O)NCc1ccccn1 (centres unmarked),-10.7
8,CCN(CC)c1ccc(/C=N/Nc2nc(C)cc(=O)[nH]2)cc1,-20.5
9,Cc1cc(COC(=O)C2N3C(=O)[C@@H](NC(=O)COc4ccccc4)[C@H]3SC2(C)C)on1 (some centres unmarked),-56.2
10,Fc1ccc(Nc2nnns2)cc1,18.2
11,CCC(C)(C)n1nnnc1C(c1ccccc1)N1CCN(Cc2ccccc2)CC1 (centres unmarked),-32
12,Cc1ccsc1C(=O)C1CCCN(Cc2cc(F)ccc2-n2cccn2)C1 (centres unmarked),-82.9
13,CCc1ccc(CN(C)C(=O)C2CCC(=O)N(Cc3cccc(OC)c3)C2)nc1 (centres unmarked),-18.8
14,CCC(C)(C)n1c(=O)[nH]c2c(c1=O)CCC2,6.59
15,Cc1ccc(C)c(OCC(O)CNC2CCCC2)c1.Cl (centres unmarked),8.8
16,C=CCc1cccc(CNc2cnc3ccccc3c2)c1O,-4.21
17,Cl.OC(COc1ccc(F)cc1)CN1CCN(c2ccccc2F)CC1 (centres unmarked),-66.6
18,CC1(c2nnc(-c3ccccc3)o2)CC(c2c(Cl)cccc2Cl)=NO1 (centres unmarked),23.4
19,Cc1cc(C)nc(N2CCCC(CCC(=O)NCc3ccc(F)c(F)c3)C2)n1 (centres unmarked),-1.25
20,CCn1cc(CN2CCC(C(=O)Nc3cccc(-c4cccc(Cl)c4)c3)CC2)cn1,-67.9
